Reference: PubChem BioAssay
Measured potencies and affinities stand elsewhere. Inconclusive results are not listed. Activity calls are given as the source filed them. Unless noted, how the calls were made is not given here.

Assays:
[1] = cytotoxicity in PAX8-dependent RMG-1 cells, dose response, cell-based, cherry-pick (AID 687029;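 active means signal drop whose fitted half-maximal concentration is at most twice the top valid dose, in every test run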;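 further: cells exposed to compound for 96 hours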)
[2] = cytotoxicity in IOSE-T80 ovarian epithelial cells, dose response, selectivity assay for PAX8 inhibitor project, cell-based, cherry-pick (AID 687032;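 active means fitted half-maximal concentration for viability loss no higher than twice the top valid dose, in every repeat run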;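 further: cells exposed to compound for 96 h before reading; 0% = neutral control wells and -100% = 2 µM mitoxantrone kill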)
[3] = inhibitors of CMV-promoter luciferase reporter, dose response, counter-screen for Pax8 inhibitor project, cell-based, HEK293, luminescence, dry powder (AID 743020;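 active means signal-lowering compounds whose fitted half-maximal concentration is at or below twice the top tested dose in every run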;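 further: HEK293 cells stably expressing the CMV luciferase reporter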)
[4] = non-specific cell cytotoxicity, dose response, cytotoxicity control for PAX8 inhibitor project, plate reader, dry powder samples (AID 743021)
[5] = IGROV1 ovarian cancer cell cytotoxicity, dose response, PAX8 inhibitor project, plate reader, dry powder samples (AID 743043);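 further: more negative means fewer viable cells or more cytotoxicity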
[6] = NIH:OVCAR-3 ovarian cancer cell cytotoxicity, dose response, PAX8 inhibitor project, plate reader, dry powder samples (AID 743044); conditions: max activity: at 35 µM, stronger effect = lower value unless noted
[7] = IOSE-T80 ovarian epithelial cell cytotoxicity, dose response, cytotoxicity control for PAX8 inhibitor project, plate reader, dry powder samples (AID 743045);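 further: 0% = neutral control median and -100% = positive control median; more negative values mean more cell killing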
[8] = A2780 ovarian cancer cell cytotoxicity, dose response, cytotoxicity control, plate reader, dry powder samples (AID 743046);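 further: 0% = neutral control wells and -100% = cytotoxic reference compound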

N#Cc1ccc(NC(=O)COC(=O)C2CCC2)cc1
inactive: outcome [1] | outcome [2] | outcome [3] | outcome [4]

CC1=C(C(=O)OC2CCCCC2)C(c2cccnc2)n2ncnc2N1 (stereo not given)
inactive: outcome [1] | outcome [2] | outcome [3] | outcome [4]

Cc1ccc(S(=O)(=O)Nc2ccc3c(c2)C(=O)N([C@H](C)CO)C[C@H](C)[C@@H](CN(C)S(=O)(=O)c2ccc(C)cc2)OCCCC[C@H](C)O3)cc1
inactive: outcome [1] | outcome [2] | outcome [3] | outcome [4]

Cc1noc(/C=C/c2ccco2)c1S(=O)(=O)N1CCC(C(=O)NC(C)c2ccccc2)CC1 (stereo not given)
inactive: outcome [1] | outcome [2] | outcome [3] | outcome [4]

C[C@H]1CCCCO[C@@H](CN(C)Cc2ccc(C(F)(F)F)cc2)[C@@H](C)CN([C@@H](C)CO)C(=O)c2cc(NS(=O)(=O)c3ccc(Cl)cc3)ccc2O1
inactive: outcome [1] | outcome [2] | outcome [3] | outcome [4]

O=C(Nc1cccc(Br)c1)c1ccc2c(c1)SC1=NS(=O)(=O)CCN12
inactive: outcome [1] | outcome [2] | outcome [3] | outcome [4]

O=C(CCCN1C(=O)/C(=C/c2ccccc2OC(F)F)SC1=S)Nc1cccnc1
inactive: outcome [1] | outcome [2] | outcome [3] | outcome [4]

C=CC[C@H](CC(=O)N(CCO)Cc1ccccc1)C(=O)N[C@@H](COC(=O)[C@H](CC=C)CC(=O)OC(C)(C)C)Cc1c[nH]c2ccccc12
inactive: outcome [1] | outcome [2] | outcome [3] | outcome [4]

CC[C@@]1(O)C(=O)OCc2c1cc1n(c2=O)Cc2cc3c(CN(C)C)c(O)ccc3nc2-1
inactive: outcome [1] | outcome [2] | outcome [3] | outcome [4]

Cn1nnnc1Sc1ncnc2scc(-c3cccc(C(F)(F)F)c3)c12
inactive: outcome [1] | outcome [2] | outcome [3] | outcome [4]

C[C@H](CO)N1C[C@H](C)[C@@H](CN(C)Cc2ccccc2)OCCCC[C@H](C)Oc2ccc(NC(=O)Nc3ccc(C(F)(F)F)cc3)cc2C1=O
inactive: outcome [1] | outcome [2] | outcome [3] | outcome [4]

COc1ccc(C(=O)N/N=C/c2ccc(OC)c(CN3CCN(c4ccc(F)cc4)CC3)c2)cc1
inactive: outcome [1] | outcome [2] | outcome [3] | outcome [4]

Cc1cccc(NCc2ccc(O)c3ncccc23)c1C
inactive: outcome [1] | outcome [2] | outcome [3] | outcome [4]

N=c1n(Cc2ccccc2)c2ccccc2n1CC(O)COc1ccc(Cl)cc1Cl (stereo not given)
inactive: outcome [1] | outcome [2] | outcome [3] | outcome [4]

Cc1[nH]nc2nc(SCC(=O)NC3CCCCC3)n(-c3ccc(Br)cc3)c(=N)c12
inactive: outcome [1] | outcome [2] | outcome [3] | outcome [4]

COc1cc(/C=N/NC(=O)c2ccc(CN3C(=O)c4cccc5cccc3c45)cc2)cc(OC)c1O
inactive: outcome [1] | outcome [2] | outcome [3] | outcome [4]

O=C(Nc1ccc(F)cc1)c1nc(S(=O)(=O)Cc2ccccc2)ncc1Cl
inactive: outcome [1] | outcome [2] | outcome [3] | outcome [4]

COc1ccc(Br)cc1/C=C/C(=O)c1ccc(NC(C)=O)cc1
inactive: outcome [1] | outcome [2] | outcome [3] | outcome [4]

O=C(Nc1cccc(C2=NCCN2)c1)Nc1cccc(C2=NCCN2)c1
inactive: outcome [1] | outcome [2] | outcome [3] | outcome [4]

FC(F)(F)c1nnc2c(Sc3ccc(Cl)cc3)nc3ccccc3n12
inactive: outcome [1] | outcome [2] | outcome [3] | outcome [4]

CC(=O)N1CCN(c2ccc(NC(=O)c3ccc([N+](=O)[O-])o3)cc2Cl)CC1
inactive: outcome [1] | outcome [2] | outcome [3] | outcome [4]

O=C(NCCC1CCCCN1S(=O)(=O)c1ccc(Cl)cc1)C(=O)NCc1ccncc1 (stereo not given)
inactive: outcome [1] | outcome [2] | outcome [3] | outcome [4]

NC(=O)[C@H]1CC2(CC(c3cccc(NC(=O)COc4ccc(Cl)cc4)c3)=NO2)CN1C(=O)C(c1ccccc1)c1ccccc1 (stereo not given in full)
inactive: outcome [1] | outcome [2] | outcome [3] | outcome [4]

C=CC(=O)N1C/C(=C/c2ccc(Cl)cc2)C(=O)/C(=C\c2ccc(Cl)cc2)C1
inactive: outcome [1] | outcome [2] | outcome [3] | outcome [4]

COc1ccc(COC(=O)c2cc([N+](=O)[O-])ccc2N2CCOCC2)cc1F
inactive: outcome [1] | outcome [2] | outcome [3] | outcome [4]

CC(C)OCCCNC(=O)c1cccc(NC(=O)c2ccccc2)c1
inactive: outcome [1] | outcome [2] | outcome [3] | outcome [4]

CCCCn1cnc2c(c(-c3ccccc3)c(-c3ccccc3)n2Cc2ccco2)c1=N
inactive: outcome [1] | outcome [2] | outcome [3] | outcome [4]

C[C@@H]1CCCCO[C@H](CN(C)Cc2ccncc2)[C@H](C)CN([C@@H](C)CO)C(=O)c2cc(NC(=O)NC3CCCCC3)ccc2O1
inactive: outcome [1] | outcome [2] | outcome [3] | outcome [4]

O=C1C=CC(=C(c2ccc(O)cc2)c2ccc(O)cc2)C=C1
inactive: outcome [1] | outcome [2] | outcome [3] | outcome [4]

O=C(Nc1ccc(S(=O)(=O)NC2=NCCCCC2)cc1)c1ccc([N+](=O)[O-])s1
inactive: outcome [1] | outcome [2] | outcome [3] | outcome [4]

COc1cccc(/C=N/NC(=O)c2ccc(N3CCCC3=O)cc2)c1
inactive: outcome [1] | outcome [2] | outcome [3] | outcome [4]

O=C1c2ccccc2C(=O)c2[nH]c(=O)[nH]c21
inactive: outcome [1] | outcome [2] | outcome [3] | outcome [4]

COC(C(=O)C(O)C(C)O)C1Cc2cc3cc(OC4CC(OC5CC(O)C(O)C(C)O5)C(O)C(C)O4)c(C)c(O)c3c(O)c2C(=O)C1OC1CC(OC2CC(OC3CC(O)C(OC)C(C)O3)C(O)C(C)O2)C(O)C(C)O1 (stereo not given)
inactive: outcome [1] | outcome [2] | outcome [3] | outcome [4]

O=C(N/N=C/c1ccc(Cl)c([N+](=O)[O-])c1)c1cc(-c2ccc3c4c(cccc24)CC3)n[nH]1
inactive: outcome [1] | outcome [2] | outcome [3] | outcome [4]

CN(CCc1cn[nH]c1)Cc1nc(C(c2ccccc2)c2ccccc2)no1
inactive: outcome [1] | outcome [2] | outcome [3] | outcome [4]

C[C@H](CO)N1C[C@H](C)[C@@H](CN(C)Cc2ccncc2)Oc2ccc(NC(=O)Nc3ccc(C(F)(F)F)cc3)cc2CC1=O
inactive: outcome [1] | outcome [2] | outcome [3] | outcome [4]

C[C@@H]1CCCCO[C@@H](CN(C)Cc2ccc3c(c2)OCO3)[C@H](C)CN([C@@H](C)CO)C(=O)c2cc(NC(=O)Nc3ccc(C(F)(F)F)cc3)ccc2O1
inactive: outcome [1] | outcome [2] | outcome [3] | outcome [4]

O=C(NC1CCCCC1)C(c1cccs1)N(C(=O)Cc1c[nH]c2ccccc12)c1ccc(F)cc1 (stereo not given)
inactive: outcome [1] | outcome [2] | outcome [3] | outcome [4]

COC(=O)[C@@]12C[C@@H](CC(=O)N3CCN(C(=O)c4ccco4)CC3)C(=O)N(Cc3ccco3)C1=CCC(C)(C)C2
inactive: outcome [1] | outcome [2] | outcome [3] | outcome [4]

O=C(N/N=C/c1ccsc1)c1cc(-c2cccs2)nc2ccccc12
inactive: outcome [1] | outcome [2] | outcome [3] | outcome [4]

C=C1C(=O)[C@@]23[C@H](O)C[C@@H]4C(C)(C)CC[C@H](O)[C@@]4(C)[C@@H]2CC[C@@H]1[C@H]3O
inactive: outcome [1] | outcome [2] | outcome [3] | outcome [4]

Cc1ccc2c(c1C)-c1c(ccc(C)c1C)C(=O)C2=O
inactive: outcome [1] | outcome [2] | outcome [3] | outcome [4]

Cc1ccc(S(=O)(=O)c2nc(S(=O)(=O)c3ccccc3)sc2N2CCN(C)CC2)cc1
inactive: outcome [1] | outcome [2] | outcome [3] | outcome [4]

C=C1C(=O)[C@]23C[C@H]1CC[C@H]2[C@]1(C)[C@@H](OC(C)=O)CC[C@@](C)(C(=O)OC)[C@H]1C[C@@H]3OC(C)=O
inactive: outcome [1] | outcome [2] | outcome [3] | activity change, negative = cytotoxicity [4] -15.7% [at 8 µM]

C=CCC[C@H](Cc1ccc(F)cc1)C(=O)OC[C@H](Cc1c[nH]c2ccccc12)NC(=O)[C@H](CC=C)CC(=O)N(CCO)Cc1ccccc1
inactive: outcome [1] | outcome [2] | outcome [3] | outcome [4]

CCN(CC(=O)Nc1c(F)cccc1F)C(=O)c1cc(S(=O)(=O)N(CC)CC)ccc1N1CCCCC1
inactive: outcome [1] | outcome [2] | outcome [3] | outcome [4]

CN(C)N=Nc1nc[nH]c1C(N)=O
inactive: outcome [1] | outcome [2] | outcome [3] | outcome [4]

COc1ccc2c3c(n(C)c2c1)[C@H](CO)N(C(=O)Nc1ccc(F)cc1)CC31CCN(S(=O)(=O)c2cccc(C)c2)CC1
inactive: outcome [1] | outcome [2] | outcome [3] | outcome [4] | outcome [5] | max activity [6] -14.5% | outcome [7]

Oc1ccc(C[C@H]2CNC(=S)N2CC2CCCN2C[C@H](Cc2ccccc2)N2C[C@H](Cc3ccc(O)cc3)N(CCc3ccccc3)C2=S)cc1 (stereo not given in full)
inactive: outcome [1] | outcome [2] | outcome [3] | outcome [4]

O=C(c1nnsc1S(=O)(=O)c1ccc(Cl)cc1)N1CCOCC1
inactive: outcome [1] | outcome [2] | outcome [3] | outcome [4]

C[C@H]1CN([C@@H](C)CO)C(=O)c2cc(NS(=O)(=O)c3ccc(Cl)cc3)ccc2O[C@H]1CN(C)Cc1ccc(Cl)c(Cl)c1
inactive: outcome [1] | outcome [2] | outcome [3] | outcome [4] | outcome [5] | max activity [6] -29.6% | outcome [7] | outcome [8]

C[C@@H]1CN([C@@H](C)CO)S(=O)(=O)c2ccc(C#C[C@@H](C)O)cc2O[C@@H]1CN(C)Cc1ccc(-c2ccccc2)cc1
inactive: outcome [1] | outcome [2] | outcome [3] | outcome [4] | outcome [5] | max activity [6] -11.9% [at 16 µM, stronger effect = lower value] | outcome [7] | outcome [8]

Cc1ccccc1N=C1N=C(N)c2ccccc21
inactive: outcome [1] | outcome [2] | outcome [3] | outcome [4]

C[C@@H]1CN([C@@H](C)CO)C(=O)c2cc(NC(=O)Nc3ccc(C(F)(F)F)cc3)ccc2O[C@@H](C)CCCCO[C@@H]1CN(C)Cc1ccc2c(c1)OCO2
inactive: outcome [1] | outcome [2] | outcome [3] | outcome [4] | outcome [5] | max activity [6] -5.57% [at 16 µM, stronger effect = lower value] | outcome [7]
